The source of these data is the supplement of paper PMC10981050.

Molecules are shown by their SMILES. Where “and” joins values, the source holds several entries; their conditions need not be identical. Identical values can stand only once. Counter-ions that a name gives are not always drawn.

Common to all, as to experiment: cell viability relative to vehicle control; higher = less cytotoxic
What all share (conditions): 10 µM

One experiment deals with K562. The essentials: (§1)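 After removal of identity-inconsistent compounds, the Selleck bioactive, kinase and epigenetic probe libraries were screened on CRISPR-edited mutant clones and isogenic wild-type clones of four leukaemia lines. Plates were 384-well, each well holding 2000 cells in 50 µL medium and receiving a single 10 µM acoustically dispensed dose. CellTiter-Glo luminescence was read 48 h later, after the supernatant was taken off. Genedata Screener was used to express viability as percent of the on-plate vehicle control.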

Another experiment has as its system MARIMO. The essentials:
as §1

Another experiment has as its system MOLM14. The essentials: as §1
The test system of the next experiment is OCI-AML2. A digest of the protocol:
as §1

Consider `NCC(=O)CCC(=O)O` [5-Aminolevulinic acid hydrochloride], for which the cell viability – broadly, a read-out of living cells in per cent, often relative to untreated cells – is 94.7% and 105% with K562 (SRSF2 genotype: SRSF2 P95H/wt); 103% with K562 (SRSF2 genotype: SRSF2 wt/wt); 109% in the experiment with MARIMO (SRSF2 genotype: SRSF2 P95H/wt); 101% in the experiment on MARIMO (SRSF2 genotype: SRSF2 wt/wt); 99.1% in the experiment with MOLM14 (SRSF2 genotype: SRSF2 P95H/wt); 105% with MOLM14 (SRSF2 genotype: SRSF2 wt/wt). In addition, the cell viability turned out to be 108% in the experiment with OCI-AML2 (SRSF2 genotype: P95H/wt) and 96.3% in the experiment with OCI-AML2 (SRSF2 genotype: wt/wt).

`N#Cc1ccc(C(c2ccc(C#N)cc2)n2cncn2)cc1` [Letrozole]: the cell viability in the experiment with K562 (SRSF2 genotype: SRSF2 P95H/wt) is 95.7% and 97.2%; with K562 (SRSF2 genotype: SRSF2 wt/wt), 91.9%; with MARIMO (SRSF2 genotype: SRSF2 P95H/wt) it was 91.9%; in the experiment on MARIMO (SRSF2 genotype: SRSF2 wt/wt) it was 94%; with MOLM14 (SRSF2 genotype: SRSF2 P95H/wt), 96.8%; in the experiment on MOLM14 (SRSF2 genotype: SRSF2 wt/wt), 92.3%. The cell viability in the experiment on OCI-AML2 (SRSF2 genotype: P95H/wt) turned out to be 87.5%; in the experiment with OCI-AML2 (SRSF2 genotype: wt/wt), 90.1%.

Consider `CC(=O)Oc1ccc2c(c1)Oc1cc(OC(C)=O)ccc1C21OC(=O)c2cc(C(=O)ON3C(=O)CCC3=O)ccc21.CC(=O)Oc1ccc2c(c1)Oc1cc(OC(C)=O)ccc1C21OC(=O)c2ccc(C(=O)ON3C(=O)CCC3=O)cc21`, for which the cell viability in the experiment on K562 (SRSF2 genotype: SRSF2 P95H/wt) is 90.8% and 93.8%; in the experiment with K562 (SRSF2 genotype: SRSF2 wt/wt) it was 99.6%; in the experiment with MARIMO (SRSF2 genotype: SRSF2 P95H/wt), 98.1%; with MARIMO (SRSF2 genotype: SRSF2 wt/wt), 77.4%; in the experiment with MOLM14 (SRSF2 genotype: SRSF2 P95H/wt) it was 92.8%; with MOLM14 (SRSF2 genotype: SRSF2 wt/wt), 63.6%. In addition, the cell viability with OCI-AML2 (SRSF2 genotype: P95H/wt) was found to be 75.5%; with OCI-AML2 (SRSF2 genotype: wt/wt) it was 77.9%.

With `Cc1cc(=O)oc2c(C=O)c(O)ccc12`, the cell viability is 110% and 118% in the experiment with K562 (SRSF2 genotype: SRSF2 P95H/wt); 112% in the experiment with K562 (SRSF2 genotype: SRSF2 wt/wt); 99% in the experiment on MARIMO (SRSF2 genotype: SRSF2 P95H/wt); 97.4% in the experiment on MARIMO (SRSF2 genotype: SRSF2 wt/wt); 94.8% with MOLM14 (SRSF2 genotype: SRSF2 P95H/wt); 109% with MOLM14 (SRSF2 genotype: SRSF2 wt/wt). Moreover, the cell viability with OCI-AML2 (SRSF2 genotype: P95H/wt) stood at 92.5%; in the experiment with OCI-AML2 (SRSF2 genotype: wt/wt), 98.3%.

`COc1ccc2cc(CCC(C)=O)ccc2c1` [Nabumetone]: the cell viability with K562 (SRSF2 genotype: SRSF2 P95H/wt) is 105% and 96.8%; in the experiment with K562 (SRSF2 genotype: SRSF2 wt/wt), 93.8%; with MARIMO (SRSF2 genotype: SRSF2 P95H/wt), 97.1%; in the experiment on MARIMO (SRSF2 genotype: SRSF2 wt/wt), 95.3%; with MOLM14 (SRSF2 genotype: SRSF2 P95H/wt) it was 104%; in the experiment with MOLM14 (SRSF2 genotype: SRSF2 wt/wt), 104%. In addition, the cell viability with OCI-AML2 (SRSF2 genotype: P95H/wt) and in the experiment on OCI-AML2 (SRSF2 genotype: wt/wt) was 92.4% throughout.

`CC(C)C[C@H](NC(=O)[C@H](Cc1ccccc1)NC(=O)c1cnccn1)B(O)O` [Bortezomib (Velcade)]: the cell viability in the experiment with K562 (SRSF2 genotype: SRSF2 P95H/wt) is 1.99% and 2.21%; in the experiment on K562 (SRSF2 genotype: SRSF2 wt/wt), 1.46%; in the experiment on MARIMO (SRSF2 genotype: SRSF2 P95H/wt), 0.39%; with MARIMO (SRSF2 genotype: SRSF2 wt/wt), 0.93%; in the experiment with MOLM14 (SRSF2 genotype: SRSF2 P95H/wt), 0.29%; with MOLM14 (SRSF2 genotype: SRSF2 wt/wt), 0.31%. The cell viability in the experiment with OCI-AML2 (SRSF2 genotype: P95H/wt) stood at 0.19%; in the experiment with OCI-AML2 (SRSF2 genotype: wt/wt) it was 0.25%.

Regarding `COc1ccc(S(=O)(=O)Nc2cccnc2Nc2ccc(O)cc2)cc1`, the cell viability was 16.4% and 39.8% in the experiment on K562 (SRSF2 genotype: SRSF2 P95H/wt); 36.7% with K562 (SRSF2 genotype: SRSF2 wt/wt); 7.19% in the experiment with MARIMO (SRSF2 genotype: SRSF2 P95H/wt); 9.01% in the experiment on MARIMO (SRSF2 genotype: SRSF2 wt/wt); 16.8% in the experiment with MOLM14 (SRSF2 genotype: SRSF2 P95H/wt); 5.56% in the experiment on MOLM14 (SRSF2 genotype: SRSF2 wt/wt). The cell viability in the experiment on OCI-AML2 (SRSF2 genotype: P95H/wt) amounted to 9.51%; in the experiment on OCI-AML2 (SRSF2 genotype: wt/wt), 11.2%.

On to `Cc1cc(=O)oc2cc(O)ccc12` [4-Methylumbelliferone (4-MU)], for which the cell viability is 107% and 96.8% in the experiment with K562 (SRSF2 genotype: SRSF2 P95H/wt); 99.6% in the experiment on K562 (SRSF2 genotype: SRSF2 wt/wt); 98.5% in the experiment on MARIMO (SRSF2 genotype: SRSF2 P95H/wt); 96.7% with MARIMO (SRSF2 genotype: SRSF2 wt/wt); 102% in the experiment with MOLM14 (SRSF2 genotype: SRSF2 P95H/wt); 102% in the experiment on MOLM14 (SRSF2 genotype: SRSF2 wt/wt). For the same compound, the cell viability in the experiment on OCI-AML2 (SRSF2 genotype: P95H/wt) was 100%; in the experiment with OCI-AML2 (SRSF2 genotype: wt/wt), 99.9%.

For `CN1[C@@H]2CC[C@H]1C[C@@H](OC(=O)c1c[nH]c3ccccc13)C2` [Tropisetron HCl], the cell viability in the experiment with K562 (SRSF2 genotype: SRSF2 P95H/wt) was 97.5% and 100%; in the experiment on K562 (SRSF2 genotype: SRSF2 wt/wt), 96.6%; in the experiment on MARIMO (SRSF2 genotype: SRSF2 P95H/wt), 102%; with MARIMO (SRSF2 genotype: SRSF2 wt/wt), 102%; in the experiment on MOLM14 (SRSF2 genotype: SRSF2 P95H/wt), 104%; with MOLM14 (SRSF2 genotype: SRSF2 wt/wt), 102%. Moreover, the cell viability in the experiment on OCI-AML2 (SRSF2 genotype: P95H/wt) is 101%; in the experiment with OCI-AML2 (SRSF2 genotype: wt/wt) it was 105%.
